Reference: ChEMBL document CHEMBL1157539, “Thousands of chemical starting points for antimalarial lead identification” (Nature, 2010)

Legend:
Assay type in all cases: functional
Plasmodium falciparum [1] = experiment: GSK_TCMDC: Inhibition of Plasmodium falciparum 3D7 in whole red blood cells, using parasite LDH activity as an index of growth. Test compounds present at 2uM
Plasmodium falciparum [2] = experiment: GSK_TCMDC: Inhibition of Plasmodium falciparum Dd2 in whole red blood cells, using parasite LDH activity as an index of growth. Test compounds present at 2uM
HepG2 = experiment: GSK_TCMDC: Percent inhibition of human HepG2 cell line. Test compounds present at 10uM.

Row | Structure (SMILES) | Inhibition (Plasmodium falciparum [1]) [%] | Inhibition (Plasmodium falciparum [2]) [%] | Inhibition (HepG2) [%]
1 | CC(=O)c1ccc2c(c1)C(NC(=O)c1cccc(Cl)c1Cl)C(CO)C(C)(C)O2 (stereo not given) | 99 | 44 | 5
2 | CCOc1cc(C(=O)NC2CC(C)(C)NC(C)(C)C2)ccc1-c1nc2cc(Cl)ccc2[nH]1 | 100 | 64 | 46
3 | COc1ccc2ncn(-c3ccc(C(N)=O)c(OCc4ccccc4C(F)(F)F)c3)c2c1 | 98 | 100 | 18
4 | CC(C)N1CCC(N(Cc2ccc(-c3ccc(C(F)(F)F)cc3)cc2)C(=O)Cn2c(CCc3cccc(F)c3F)nc(=O)c3cccnc32)CC1.O=C(O)C(O)C(O)C(=O)O | 100 | 80 | 100
5 | CN(C)CCOc1ccc(-c2cc(-c3ccncc3)c(-c3ccc(Cl)c(O)c3)[nH]2)cc1.Cl | 98 | 100 | 25
6 | COc1ccc(/C=C/C(=O)NCCCCCN2CCC(c3c[nH]c4ccccc34)CC2)cc1O | 91 | 1 | 9
7 | CCn1c(CN2CCN(Cc3ccccc3)CC2)nc2cc(NC(=O)c3cccs3)ccc21 | 97 | 95 | 0
8 | CC(Cc1ccc(CNC(=O)c2ccc(CC(C)NCCc3cccc(Cl)c3)cc2)cc1)NCCc1cccc(Cl)c1 (stereo not given) | 99 | 66 | 99
9 | C(=NN=c1cc(-c2ccccc2)[nH]c2ccccc12)c1cccnc1 | 87 | 13 | 23
10 | CCN(CC)CCN(Cc1ccc(-c2ccc(C(F)(F)F)cc2)cc1)C(=O)Cn1c(CCc2cccc(F)c2F)nc(=O)c2ccccc21.O=C(O)C(O)C(O)C(=O)O | 97 | 60 | 49
